Records with an inconclusive call do not appear. Active and inactive are the calls of the source. Calls come from the whole dose curve; as a rule, active = well fitted inhibition curve with a large enough effect; inconclusive = small, poorly fitted or top-dose-only effect; inactive = flat fitted curve, though single readings scatter.
What follows are compounds tested on CP203 (assay: qHTS profiling for inhibitors of Plasmodium falciparum proliferation (AID 504749; note: nearly all actives have a fitted effect of over 60% in size;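 for activity, negative = inhibition: 0% = DMSO vehicle and full inhibition = artemisinin control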)). Conditions: P. falciparum in erythrocytes, SYBR Green DNA, 72 h; series mostly up to 28.7 µM; activity, negative = inhibition: at the top concentration.
Excerpt: NIH National Institute of Allergy and Infectious Diseases [NIAID] NIH Chemical Genomics Center [NCGC] MLPCN Grant: None Assay Provider: Xinzhuan Su, NIAID NCGC Assay Overview: Plasmodium falciparum is a virulent malarial parasite that kills 1-2 million people worldwide each year. Transmitted by mosquitoes, the sporozoite form of the parasite enters the blood stream to infect hepatocytes, where they become merozoites that infect red blood cells (erythrocytes). Within erythrocytes, merozoites begin a […] cycle of growth and division, after which the parasite is released to infect new red blood cells. Gametocytes, which form within erythrocytes as well, circulate in the bloodstream and are ingested by the mosquito, thereby completing the life cycle. To profile malarial isolates for differential chemical responses and to identify inhibitors of malarial growth, an assay that measures P. falciparum growth and replication within erythrocytes was employed. This assay uses a DNA binding fluorescent dye (SYBR Green) to detect parasite DNA following cell lysis. Because mature erythrocytes lack DNA, only Plasmodium-derived DNA is detected.
NCGC Assay Protocol Summary: The SYBR Green viability assay was adapted from a method described previously (Plouffe et al., 2008). For screening 3 ul culture medium was dispensed into 1536 well black clear bottom plates (Aurora Biotechnologies) using a Multidrop Combi (Thermo Fisher Scientific Inc.), 23 nL compounds in DMSO were added by a pin tool (Kalypsys), and 5 ul of erythrocytes infected with P. falciparum (0.3% parasitemia, 2.5% hematocrit final concentration) were added. The plates were incubated at 37 C in a humidified incubator in 5% CO2 for 72 h, and 2 ul lysis buffer (20 mM Tris HCl, 10 mM EDTA, 0.16% saponin, 1.6% triton X, 10X SYBR Green I supplied as 10,000X […] by Invitrogen) was added to each well. The plates were mixed for 25 sec with gentle shaking and incubated overnight at room temperature in the dark. The following morning, fluorescence intensity at 485(14) nm excitation and 535(25) nm emission wavelengths was measured on an EnVision (Perkin Elmer) plate reader. Plate reads were normalized relative to the control inhibitor (0.29 uM artemisinin) and vehicle (DMSO) wells present on each plate and then corrected by an algorithm using vehicle-only control plates at the beginning and end of the compound plate stack.
Potency is the fitted concentration of half-maximal effect.

Q: Nc1nc2c(ncn2COCCO)c(=O)[nH]1 was tested. Which “activity, negative = inhibition” value did it give?
A: -3.47% [at 12.8 µM] (inactive)

Q: For N#Cc1ccc(C(c2ccc(C#N)cc2)n2cncn2)cc1, which “activity, negative = inhibition” value is on record?
A: -1.93% [at 12.8 µM] (inactive)

Q: How did the “activity, negative = inhibition” value turn out when CC(c1cc2ccccc2s1)N(O)C(N)=O (stereo not given) was run?
A: -2.21% (inactive)

Q: For CC(C)NCC(O)COc1ccc(COCCOC(C)C)cc1 (stereo not given), which “activity, negative = inhibition” value is on record?
A: -1.74% (inactive)

Q: How did the “activity, negative = inhibition” value turn out when N[C@@H]1CONC1=O was run?
A: 1.53% (inactive)

Q: O=NN(CCCl)C(=O)NCCCl was tested. Which “activity, negative = inhibition” value did it give?
A: -18.3% (inactive)

Q: For NCCCC(N)(C(=O)O)C(F)F (stereo not given), which “activity, negative = inhibition” value is on record?
A: 5.23% (inactive)

Q: For Clc1ccc(Nc2nnc(Cc3ccncc3)c3ccccc23)cc1, which “activity, negative = inhibition” value is on record?
A: -3.3% (inactive)

Q: How did the “activity, negative = inhibition” value turn out when Cc1[nH]c(=O)c(C#N)cc1-c1ccncc1 was run?
A: 2.83% (inactive)

Q: Which “activity, negative = inhibition” value does the source give for Clc1cccc(Cl)c1NC1=NCCN1 here?
A: 6.08% (inactive)

Q: For N=c1nc(N2CCCCC2)cc(N)n1O, which “activity, negative = inhibition” value is on record?
A: 2.97% (inactive)

Q: Which “activity, negative = inhibition” value does the source give for COc1ccc2nc(S(=O)Cc3ncc(C)c(OC)c3C)[nH]c2c1 (stereo not given) here?
A: -11.9% (inactive)

Q: Which “activity, negative = inhibition” value does the source give for CCc1ccc(CCOc2ccc(CC3SC(=O)NC3=O)cc2)nc1 (stereo not given) here?
A: -0.396% (inactive)

Q: Cc1[nH]c(=O)c(C#N)cc1-c1ccc2nccn2c1 was tested. Which “activity, negative = inhibition” value did it give?
A: 0.966% (inactive)

Q: Which “activity, negative = inhibition” value does the source give for Cn1cnc([N+](=O)[O-])c1Sc1ncnc2nc[nH]c12 here?
A: -3.77% (inactive)

Q: How did the “activity, negative = inhibition” value turn out when CC(C[N+](C)(C)C)OC(N)=O (stereo not given) was run?
A: 5.23% (inactive)

Q: With CC(C)C[C@H](NC(=O)[C@@H](O)[C@H](N)Cc1ccccc1)C(=O)O as the compound, how does the Potency read?
A: 6.01 µM (active)

Q: Which “activity, negative = inhibition” value does the source give for NS(=O)(=O)c1cc2c(cc1Cl)NC=NS2(=O)=O here?
A: 2.09% (inactive)

Q: Nc1nc2ccc(OC(F)(F)F)cc2s1 was tested. Which “activity, negative = inhibition” value did it give?
A: -2.4% (inactive)

Q: How did the “activity, negative = inhibition” value turn out when O=c1n(CCCN2CCN(c3cccc(Cl)c3)CC2)nc2ccccn12 was run?
A: -7.87% [at 12.8 µM] (inactive)

Q: With O=c1[nH]cnc2[nH]ncc12 as the compound, how does the “activity, negative = inhibition” value read?
A: 3.38% (inactive)

Q: Which “activity, negative = inhibition” value does the source give for O=C1CCC(N2C(=O)c3ccccc3C2=O)C(=O)N1 (stereo not given) here?
A: 4.13% (inactive)

Q: For CNC[C@H](O)c1cccc(O)c1, which “activity, negative = inhibition” value is on record?
A: -2.74% (inactive)

Q: With NNCCc1ccccc1 as the compound, how does the “activity, negative = inhibition” value read?
A: -4.97% [at 12.8 µM] (inactive)

Q: How did the Potency turn out when CN1CCN(CCCN2c3ccccc3Sc3ccc(C(F)(F)F)cc32)CC1 was run?
A: 15.1 µM (active)

Q: With Oc1ccc(C2CNCCc3c2cc(O)c(O)c3Cl)cc1 (stereo not given) as the compound, how does the “activity, negative = inhibition” value read?
A: 1.7% (inactive)

Q: How did the “activity, negative = inhibition” value turn out when CCCc1nc2c(C)cc(-c3nc4ccccc4n3C)cc2n1Cc1ccc(-c2ccccc2C(=O)O)cc1 was run?
A: -15.5% (inactive)

Q: Which “activity, negative = inhibition” value does the source give for Cc1cn[nH]c1 here?
A: -8.68% (inactive)

Q: How did the “activity, negative = inhibition” value turn out when NC[C@H](O)c1ccc(O)c(O)c1 was run?
A: -5.53% (inactive)

Q: With NCCc1ccc(O)c(O)c1 as the compound, how does the “activity, negative = inhibition” value read?
A: -8.2% (inactive)

Q: How did the Potency turn out when CCOC(=O)C1=C[C@@]2(CC)CCCN3CCc4c(n1c1ccccc41)[C@H]32 was run?
A: 15.1 µM (active)

Q: How did the “activity, negative = inhibition” value turn out when CC(=O)Oc1ccccc1C(=O)O was run?
A: -1.08% (inactive)

Q: For NC(N)=NC(=O)c1nc(Cl)c(N)nc1N, which Potency is on record?
A: 19 µM (active)

Q: With NC(=O)c1cnccn1 as the compound, how does the “activity, negative = inhibition” value read?
A: 1.02% (inactive)

Q: With Cc1ccccc1C(OCCN(C)C)c1ccccc1 (stereo not given) as the compound, how does the Potency read?
A: 13.5 µM (active)

Q: How did the “activity, negative = inhibition” value turn out when CCCc1nn(C)c2c(=O)[nH]c(-c3cc(S(=O)(=O)N4CCN(C)CC4)ccc3OCC)nc12 was run?
A: -1.84% (inactive)

Q: O=C1CCc2cc(OCCCCc3nnnn3C3CCCCC3)ccc2N1 was tested. Which “activity, negative = inhibition” value did it give?
A: 3.58% (inactive)

Q: With Cc1ccc(N(CC2=NCCN2)c2cccc(O)c2)cc1 as the compound, how does the “activity, negative = inhibition” value read?
A: -3.42% (inactive)

Q: Which “activity, negative = inhibition” value does the source give for C1COC(NC(C2CC2)C2CC2)=N1 here?
A: 0.862% (inactive)

Q: With CCOC(=O)C1=C[C@]2(CC)CCCN3CCc4c(n1c1ccccc41)[C@@H]32 as the compound, how does the Potency read?
A: 16.9 µM (active)

Reference: PubChem BioAssay (NCATS)
